About 83,000 compounds went through this panel and 20% of them were active in at least one assay; those are over-represented in the sample as a whole.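 Testing used 96-well plates and a 48-hour single-concentration exposure. Example: -40 means 40% of the starting cells died.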 A number with no mark means an inactive call. The source made the active and inactive calls. The calls were made as follows: active = growth percent below 10; inactive = the rest.

Test systems include K-562 leukemia; MALME-3M melanoma; MDA-MB-231 breast; RXF 393 renal; SF-268 CNS; SF-295 CNS; SF-539 CNS; UACC-257 melanoma; M14 melanoma; HCT-15 colon.
Assay in all cases: NCI-60 one-dose screen, 48 h (100 = growth as untreated, 0 = no growth, -100 = all killed)
Details in all cases: 10 µM

Take `Clc1cc2c(c(CSc3nc4ccccc4n4cccc34)c1)OCOC2`: the growth was 74.4% with K-562 leukemia; 88.2% in the test with MALME-3M melanoma; 65.8% with MDA-MB-231 breast; 34.2% with RXF 393 renal; 85.4% with SF-268 CNS; 79.5% in the test with SF-295 CNS. Also, the growth with SF-539 CNS is 67.2%; in the test on UACC-257 melanoma it was 61.3%; with M14 melanoma, 87.5%; in the test with HCT-15 colon it was 71.4%.

On to `C/C(=N\Nc1nc2ccccc2s1)c1ccncn1`, for which the growth was 0.401% (active) with K-562 leukemia; 43.2% in the test with MALME-3M melanoma; 31.3% in the test with MDA-MB-231 breast; 9.64% (active) in the test on RXF 393 renal; 45.5% in the test on SF-268 CNS; 39.3% in the test on SF-295 CNS. Further, the growth was 40.8% in the test with SF-539 CNS, 55.6% with UACC-257 melanoma, 34.9% in the test on M14 melanoma and 18.6% with HCT-15 colon.

As to `CNc1ncc(-c2ccc(C(F)(F)F)cc2)c(NC2CCCCCC2)n1`, the growth was 76.2% in the test on K-562 leukemia; 61.3% in the test with MALME-3M melanoma; 92.8% in the test on MDA-MB-231 breast; 80.6% in the test with RXF 393 renal; 99.7% in the test on SF-268 CNS; 79.4% in the test with SF-295 CNS. Further, the growth with SF-539 CNS is 93.5%; in the test with UACC-257 melanoma it was 73.2%; in the test on M14 melanoma, 93.9%; in the test with HCT-15 colon it was 81.5%.

Consider `CC(C)(Cl)CCC1=C(Cl)C(=O)c2ccccc2C1=O`, for which the growth in the test on K-562 leukemia is -20% (active); with MALME-3M melanoma, 128%; in the test on MDA-MB-231 breast, 34.1%; in the test with RXF 393 renal, 28.8%; in the test with SF-268 CNS, 65.7%; with SF-295 CNS it was 105%. Also, the growth in the test on SF-539 CNS was 37.4%; in the test with UACC-257 melanoma, 39.2%; in the test on M14 melanoma, 63.9%; in the test on HCT-15 colon, 22.7%.

For `C#Cc1ccc(-n2c(/C=C/c3ccc4ccccc4c3)nc3ncccc3c2=O)cc1`, the growth in the test on K-562 leukemia was 6.94% (active); in the test on MALME-3M melanoma it was 39.5%; in the test with MDA-MB-231 breast, 42.1%; in the test with RXF 393 renal, -21.4% (active); with SF-268 CNS, 37.8%; with SF-295 CNS, 19.6%. For the same compound, the growth is 70.5% in the test on SF-539 CNS, 13% with UACC-257 melanoma, 1.76% (active) in the test on M14 melanoma and 25.4% with HCT-15 colon.

As for `CCOC(=O)CCC(NC(=O)c1ccc(N)cc1)C(=O)OCC` (stereo not given), the growth in the test on K-562 leukemia was 112%; in the test with MALME-3M melanoma it was 88.2%; in the test with MDA-MB-231 breast it was 126%; in the test with RXF 393 renal it was 129%; in the test on SF-268 CNS, 99.7%; in the test on SF-295 CNS, 136%. Besides, the growth in the test with SF-539 CNS was 97.6%; in the test on UACC-257 melanoma, 101%; in the test on M14 melanoma, 91.3%; in the test with HCT-15 colon, 98.7%.

`O=C1C(c2ccccc2)C2C=CC(C2)N1O` (stereo not given): the growth is 96.9% in the test with K-562 leukemia; 109% in the test on MALME-3M melanoma; 102% with MDA-MB-231 breast; 104% in the test with RXF 393 renal; 107% in the test with SF-268 CNS; 122% in the test on SF-295 CNS. Also, the growth in the test with SF-539 CNS was 113%; in the test with UACC-257 melanoma, 105%; with M14 melanoma it was 111%; in the test on HCT-15 colon, 106%.

Regarding `CN(C)CCN=c1nc2c(c(N)n1-c1ccccc1)c(=S)n(-c1ccccc1)c(=S)n2-c1ccccc1`, the growth in the test with K-562 leukemia was -11.4% (active); in the test on MALME-3M melanoma, -89.5% (active); in the test with MDA-MB-231 breast it was -13% (active); in the test on RXF 393 renal it was -39.1% (active); in the test with SF-268 CNS, 24%; with SF-295 CNS, -61.5% (active). The growth is -86.9% (active) in the test with SF-539 CNS, -74.6% (active) with UACC-257 melanoma, -84.4% (active) in the test with M14 melanoma and 18.8% in the test with HCT-15 colon.

In the case of `COC(=O)C1(C)Cc2cc(OC(C)=O)c(OC(C)=O)cc2N1` (stereo not given), the growth in the test on K-562 leukemia is 16%; in the test on MALME-3M melanoma, 79.7%; with MDA-MB-231 breast, 101%; with RXF 393 renal, 61.8%; in the test on SF-268 CNS, 87.5%; with SF-295 CNS, 121%. The growth in the test with SF-539 CNS is 91.3%; with UACC-257 melanoma, 19%; in the test with M14 melanoma it was 87.3%; with HCT-15 colon it was 35.6%.

With `CC1(C)OC2=C(CC1Br)C(=O)C(=O)c1ccccc12` (stereo not given), the growth with K-562 leukemia was -5.94% (active); with MALME-3M melanoma, -90.9% (active); with MDA-MB-231 breast, -25.1% (active); in the test with RXF 393 renal, -97.9% (active); in the test with SF-268 CNS it was -87.6% (active); with SF-295 CNS it was -84.5% (active). The growth is -82% (active) in the test with SF-539 CNS, -89.3% (active) in the test with UACC-257 melanoma, -91.2% (active) with M14 melanoma and -58.5% (active) with HCT-15 colon.

Regarding `CSc1nc(=O)n(Cc2ccc(Cl)cc2)c(=O)[nH]1`, the growth with K-562 leukemia is 96.1%; with MALME-3M melanoma it was 105%; with MDA-MB-231 breast it was 104%; with RXF 393 renal, 115%; in the test with SF-268 CNS, 102%; with SF-295 CNS it was 146%. Moreover, the growth in the test on SF-539 CNS is 101%; in the test on UACC-257 melanoma it was 102%; with M14 melanoma, 106%; in the test with HCT-15 colon, 103%.

Turning to `C[C@]12CC[C@@H]3c4ccc(O)cc4C[C@@H](O)[C@H]3[C@@H]1CC[C@@H]2O`, the growth is 105% in the test with K-562 leukemia; 102% in the test with MALME-3M melanoma; 107% with MDA-MB-231 breast; 110% in the test with RXF 393 renal; 109% in the test with SF-268 CNS; 112% with SF-295 CNS. In addition, the growth is 96.5% with SF-539 CNS, 88.6% with UACC-257 melanoma, 105% in the test with M14 melanoma and 102% with HCT-15 colon.

For `N#CCCN1C/C(=C/c2ccc(Cl)cc2)C(=O)/C(=C/c2ccc(Cl)cc2)C1`, the growth in the test with K-562 leukemia was 3.1% (active); in the test on MALME-3M melanoma, -52.8% (active); with MDA-MB-231 breast, -18.5% (active); with RXF 393 renal, -94.3% (active); in the test on SF-268 CNS, -38.6% (active); in the test with SF-295 CNS, -22.3% (active). In addition, the growth with SF-539 CNS was -50% (active); in the test on UACC-257 melanoma, -53.4% (active); in the test on M14 melanoma, -44.1% (active); in the test on HCT-15 colon, 2.04% (active).

As to `COc1ccc(-n2c(SCc3cc(OC)c(OC)c(OC)c3)nc3ccc(C)cc3c2=O)cc1`, the growth was 16.9% in the test on K-562 leukemia; 59.7% with MALME-3M melanoma; 59.8% in the test with MDA-MB-231 breast; 52.8% in the test on RXF 393 renal; 80.6% in the test with SF-268 CNS; 51.4% in the test with SF-295 CNS. The growth with SF-539 CNS is 77.7%; with UACC-257 melanoma, 77.3%; in the test with M14 melanoma, 53.8%; in the test on HCT-15 colon, 33.6%.

(Values after PubChem BioAssay (NCI).)
